# In PubChem BioAssay:
# Values joined by “and” are separate entries in the source; they are usually repeats but may differ in a detail not shown here. Equal values may be shown once. Active and inactive are the calls of the source. Unless noted, how the calls were made is not given here.
# What was measured:
# [1] = P. berghei load reduction in hepatocytes – cell-based, HepG2, luciferase luminescence, HepG2 viability, primary screen (AID 624349; in the data active means parasite load remaining mostly below about 12%, no sharp cut-off; inactive means mostly above about 10%;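 further: 100% = mean of DMSO negative control wells on the same plate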); details: P. berghei liver stage in HepG2, luciferase luminescence, concentration not given here; parasite load remaining: stronger effect = lower value; viability: measured here: HepG2 viability without parasites
# [2] = compounds altering HSF1 focus formation in cells – imaging, Selleck Cancer Library (AID 1347162; in the data active means plate-normalised HSF1 focus index below about 0.46); details: human cells, HSF1 nuclear foci imaging, at 10 µM; SSMD: measured here: HSF1 foci SSMD mean; cell count: measured here: cell number; plate-normalised HSF1 focus index: stronger effect = lower value
# [3] = growth inhibition, single agents and combos, LFS_MB_1R, cell-based, cisplatin or BGB combos, synergistic combos for chromothripsis tumors (AID 1671452; in the data active means inhibition above about 80%;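 further: cells exposed for 96 hours before readout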); details: LFS_MB_1R medulloblastoma cells, stronger effect = higher value
# [4] = growth inhibition, single agents and combos, CRL2098, cell-based, BGB or cisplatin IC20 combos, synergistic combos for chromothripsis tumors (AID 1671454; in the data active means inhibition above about 80%;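 further: cells exposed for 96 h before readout; 0% = vehicle DMSO and 100% = killing by high DMSO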); details: CRL2098 osteosarcoma cells, drug combinations, stronger effect = higher value
# [5] = growth inhibition, single agents and combos, HD-MB03, cell-based, BGB or cisplatin IC20 combos, synergistic combos for chromothripsis tumors (AID 1671455; in the data active means inhibition above about 83%;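 further: 0% = vehicle DMSO and 100% = high DMSO as cytotoxic control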); details: HD-MB03 medulloblastoma cells, stronger effect = higher value
# [6] = growth inhibition, single agents and combos, UWB1.289, cell-based, BGB or cisplatin combos, synergistic combos for chromothripsis tumors (AID 1671456; in the data active means inhibition above about 80%;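 further: cells exposed to compound for four days; 0% = vehicle DMSO and 100% = killing by high DMSO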); details: UWB1.289 ovarian carcinoma cells, stronger effect = higher value
# [7] = growth inhibition, single agents and combos, LFS_MB_2R, cell-based, cisplatin combos, synergistic combos for chromothripsis tumors (AID 1671457; in the data active means inhibition above about 80%;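 further: cells exposed to compound for four days before readout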); details: LFS_MB_2R medulloblastoma cells, stronger effect = higher value
# [8] = UWB1.289_BRCA1 ovarian cancer growth, cell-based, BGB or cisplatin combinations (AID 1671459; in the data active means inhibition above about 80%); details: UWB1.289 BRCA1 ovarian carcinoma, drug combinations, stronger effect = higher value
# [9] = drug combination toxicity in non-malignant astrocytes – cell-based, BGB or cisplatin IC20 combos, cytotoxicity control for chromothriptic childhood tumor combination screen (AID 1671460; in the data active means inhibition above about 80%;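 further: cells exposed to compounds for 96 hours before viability readout; 0% = vehicle and 100% = killing control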); details: Human astrocytes, viability inhibition, drug combinations, at 0.5 µM, stronger effect = higher value
# [10] = tested on: Hepatitis C virus NS3 helicase; experiment: blockers of NS3h binding to ssDNA – biochemical, fluorescence polarization, LOPAC1280 library, primary screen (AID 687035; in the data active means inhibition above about 37%); details: Purified HCV NS3 helicase, Cy5-dT15 ssDNA binding fluorescence polarization; stronger effect = higher value; concentration not given here
# [11] = compounds altering Cy5-DNA-NS3h complex signal – biochemical, LOPAC1280, artefact control for HCV NS3 helicase inhibitor project (AID 687037); details: Cy5-DNA-NS3h complex fluorescence interference counterscreen
# [12] = blockers of cellular phospholipid synthesis – cell-based, LOPAC library, screen 4, primary screen (AID 1347384); details: animal cells, phospholipid biosynthesis inhibition screen; at 10 µM
# [13] = galactose survival enhancers in mitochondrial complex I cybrids – cell-based, galactose medium, ATP luminescence, primary screen (AID 1645843;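 active means z-score of at least 1.8 in each of two replicates, scored against plate mean and spread of sample wells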;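 further: positive z means more ATP and so rescue of galactose-driven cybrid death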); details: complex I mutant cybrid cells, 72 h, stronger effect = higher value
# [14] = liver-stage malaria parasite load reduction – cell-based, known kinase inhibitor set, luminescence, hepatoma host viability (AID 624392); details: Plasmodium liver stage in hepatoma cells, luciferase luminescence, concentration not given here; liver cell % of control: measured here: host liver cell viability; parasite % of control: stronger effect = lower value;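 further: infected cells incubated roughly two days before readout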
# [15] = biological target: NAD(+) hydrolase SARM1 (Homo sapiens) (UniProt Q6SZW1); experiment: blocking NAD cleavage by SARM1 SAM-TIR – cell lysate, NAD-Glo luminescence (AID 1508614;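 active means compound whose remaining NAD level is above about 45 nM, limit read from the data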); details: SAM-TIR HEK293T lysate NADase, at 1 µM, stronger effect = higher value
# [16] = biological target: Mitogen-activated protein kinase 7 (Homo sapiens) (UniProt Q13164); experiment: Gal4-ERK5 driven luciferase induction – cell-based, HTS, primary screen (AID 1508626;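 active means luciferase signal above three times the same-plate solvent-only control wells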;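 further: luciferase driven by Gal4-ERK5 fusion binding five Gal4 sites before minimal TATA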); details: HeLa Gal4-ERK5 transactivation, 18 h, at 5 µM, stronger effect = higher value
# [17] = measured here: combination with cisplatin, at 0.5 µM
# [18] = measured here: combination with cisplatin, at 5 µM
# NAD(+) hydrolase SARM1 (Homo sapiens), sequence (Q6SZW1 whole entry, looked up, the tested form may be a part): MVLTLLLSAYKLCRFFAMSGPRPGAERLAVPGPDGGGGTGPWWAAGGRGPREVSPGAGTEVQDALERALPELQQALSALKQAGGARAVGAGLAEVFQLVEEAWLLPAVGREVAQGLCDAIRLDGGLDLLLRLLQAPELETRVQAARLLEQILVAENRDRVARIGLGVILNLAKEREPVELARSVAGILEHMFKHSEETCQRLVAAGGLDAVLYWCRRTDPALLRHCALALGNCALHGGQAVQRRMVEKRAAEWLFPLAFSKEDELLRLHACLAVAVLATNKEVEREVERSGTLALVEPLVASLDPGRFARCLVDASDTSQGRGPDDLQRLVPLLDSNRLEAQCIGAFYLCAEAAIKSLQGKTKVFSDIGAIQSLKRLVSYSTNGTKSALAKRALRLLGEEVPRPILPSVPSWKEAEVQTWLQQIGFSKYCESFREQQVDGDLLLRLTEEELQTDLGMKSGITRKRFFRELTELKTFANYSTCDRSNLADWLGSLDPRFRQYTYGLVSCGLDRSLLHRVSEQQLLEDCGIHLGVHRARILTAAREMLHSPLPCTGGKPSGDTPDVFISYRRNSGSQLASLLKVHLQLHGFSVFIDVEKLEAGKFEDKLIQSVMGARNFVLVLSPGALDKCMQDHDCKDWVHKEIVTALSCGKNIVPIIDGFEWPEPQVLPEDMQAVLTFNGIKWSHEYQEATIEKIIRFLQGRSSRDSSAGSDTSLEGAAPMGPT
# Mitogen-activated protein kinase 7 (Homo sapiens), sequence (Q13164 whole entry, looked up, the tested form may be a part): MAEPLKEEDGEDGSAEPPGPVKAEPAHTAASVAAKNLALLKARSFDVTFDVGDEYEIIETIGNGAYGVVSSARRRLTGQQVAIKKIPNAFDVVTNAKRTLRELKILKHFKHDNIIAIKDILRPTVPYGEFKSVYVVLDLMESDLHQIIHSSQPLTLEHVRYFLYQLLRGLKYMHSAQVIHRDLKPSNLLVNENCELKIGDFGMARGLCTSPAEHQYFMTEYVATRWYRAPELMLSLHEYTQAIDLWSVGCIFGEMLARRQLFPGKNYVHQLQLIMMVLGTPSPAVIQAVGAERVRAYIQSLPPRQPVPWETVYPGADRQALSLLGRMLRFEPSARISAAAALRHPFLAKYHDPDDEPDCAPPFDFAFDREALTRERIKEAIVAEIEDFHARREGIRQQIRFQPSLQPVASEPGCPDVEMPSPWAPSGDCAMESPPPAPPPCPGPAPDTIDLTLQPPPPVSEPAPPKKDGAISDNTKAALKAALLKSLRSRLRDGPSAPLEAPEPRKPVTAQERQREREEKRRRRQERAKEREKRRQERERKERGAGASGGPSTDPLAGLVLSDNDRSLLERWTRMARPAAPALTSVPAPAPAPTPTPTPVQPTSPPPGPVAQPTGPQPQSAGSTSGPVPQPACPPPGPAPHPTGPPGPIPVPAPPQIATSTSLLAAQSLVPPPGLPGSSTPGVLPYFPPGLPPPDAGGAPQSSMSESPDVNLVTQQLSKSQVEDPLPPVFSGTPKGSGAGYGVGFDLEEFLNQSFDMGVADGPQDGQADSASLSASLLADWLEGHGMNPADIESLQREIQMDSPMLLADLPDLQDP
structure (smiles),measurement,setting,value
CC(C)n1cnc2c(NCCCCCCNC(=O)OC(C)(C)C)nc(NCCO)nc21,parasite load remaining,[1],47.6% (inactive)
same,viability,[1],102%
Cc1cccc(-c2nn3c(c2-c2ccnc4ccc(C(N)=O)cc24)CCC3)n1,SSMD,[2],1.55
same,cell count,[2],6630
same,plate-normalised HSF1 focus index,[2],1.08 (inactive)
Nc1nc(OCc2cc(Br)cs2)c2[nH]cnc2n1,SSMD,[2],3.47
same,cell count,[2],6820
same,plate-normalised HSF1 focus index,[2],1.21 (inactive)
same,inhibition,[3]; at 0.5 µM,-20.5% (inactive)
same,inhibition,"[3]; measured here: combination with BGB IC40, at 0.05 µM",-27%
same,inhibition,[3]; [17],-33.3%
same,inhibition,[3]; [18],-35.3%
same,inhibition,[4]; at 0.5 µM,-32.8% (inactive)
same,inhibition,"[4]; measured here: combination with BGB at IC20, at 0.5 µM",-25.4%
same,inhibition,"[4]; measured here: combination with cisplatin at IC20, at 0.5 µM",-22.4%
same,inhibition,[5]; at 0.5 µM,-4.96% (inactive)
same,inhibition,"[5]; measured here: combo with BGB at IC20, at 0.5 µM",-7.38%
same,inhibition,"[5]; measured here: combo with cisplatin at IC20, at 0.5 µM",-2.87%
same,inhibition,[6]; at 0.5 µM,7.84% (inactive)
same,inhibition,"[6]; measured here: inhibition with BGB combination, at 0.05 µM",-1.57%
same,inhibition,"[6]; measured here: inhibition with cisplatin combination, at 0.05 µM",-17.8%
same,inhibition,[7]; at 0.5 µM,18.8% (inactive)
same,inhibition,[7]; [17],-4.84%
same,inhibition,[7]; [18],6.55%
same,inhibition,"[8]; BGB combination, concentration series, at 5 µM",-10.7%
same,inhibition,[8]; at 0.5 µM,-6.34% (inactive)
same,inhibition,"[8]; cisplatin combination, concentration series, at 5 µM",8.18%
same,inhibition,[9],-4.57% (inactive)
same,inhibition,[9]; measured here: combo with BGB IC20,2.71%
same,inhibition,[9]; measured here: combo with cisplatin IC20,-8.58%
CNC(=O)[C@@H](NC(=O)[C@H](CC(C)C)[C@H](O)C(=O)NO)C(C)(C)C,SSMD,[2],3.3
same,cell count,[2],6770
same,plate-normalised HSF1 focus index,[2],1.2 (inactive)
CC(C)n1nc(-c2ccc3oc(N)nc3c2)c2c(N)ncnc21,SSMD,[2],0.57
same,cell count,[2],6620
same,plate-normalised HSF1 focus index,[2],1.03 (inactive)
CCc1ccc(/C=C2/SC(=S)NC2=O)cc1,inhibition,[10],-3% (inactive)
same,fluorescence ratio (interference),[11],1 (inactive)
same,outcome,[12],inactive
same,z-score,[13],-0.65 (inactive)
O=C(CO)N1CCC(c2[nH]nc(-c3ccc(Cl)cc3)c2-c2ccncn2)CC1,liver cell % of control,[14],88.6% and 86.6% and 97.2%
same,parasite % of control,[14],11.9% (inactive) and 26% (inactive) and 30.9% (inactive)
CCNc1cc(NC2CCC(O)CC2)nc(Nc2ccc3c(ccn3Cc3ccccc3)c2)n1 (centres undefined),liver cell % of control,[14],83.4%
same,parasite % of control,[14],33.8% (inactive)
CCOC(=O)C1=C[C@@H](OC(CC)CC)[C@H](NC(C)=O)[C@@H](N)C1,parasite load remaining,[1],175% (inactive) and 21.5% (inactive)
same,viability,[1],83.1% and 67.5%
same,remaining NAD,[15],10 nM (inactive)
same,luciferase signal,[16],56 AU (inactive)
same,z-score,[13],0.705 (inactive)
